Source: PubChem BioAssay
DAX1 inh-1 – DAX1 (NR0B1) inhibitors, primary screen, cell-based, HEK293, Gal4-DAX1, luciferase luminescence; HEK293 Gal4-DAX1 luciferase reporter; inhibition, % at 6.75 µM; 340,000 tested, 0.99% active; AID 504766, 2011;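 active means inhibition above the mean over all tested compounds plus 3 SD, cut at about 4.2% in these data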;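 further: inhibition shows as a rise in luminescence from relieved DAX1 repression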
DAX1 inh-2 – DAX1 (NR0B1) inhibitors on StAR promoter, primary screen, cell-based, luminescence, SF-1 (NR5A1), full-length DAX-1; AID 652010, 2013; inhibition, % at 6.8 µM; 370,000 tested, 1.1% active; HEK293T StAR-luciferase reporter, SF-1/DAX-1 repression relief;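 active means inhibition above the mean over all tested compounds plus 3 SD, cut at about 3.6% in these data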;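 further: higher inhibition means more luminescence from relief of DAX-1 repression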
hcDAF12 agonist – H. contortus DAF-12 nuclear receptor activators, primary screen, cell-based, luminescence, HEK293, lit1-tk-luc reporter; 370,000 tested, 1.4% active; activation, % at 6.8 µM; HEK293 hcDAF-12 lit1-tk-luc reporter; 0% DMSO, 100% Δ7-dafachronic acid;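 active means activation above the mean of all tested compounds plus 3 SD, cut at about 5.5% in these data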
ssDAF-12 act – S. stercoralis DAF-12 nuclear receptor activators, primary screen, cell-based, luminescence, HEK293, GRIP1 co-expression, lit1-tk-luc; HEK293 ssDAF-12/GRIP1 lit1-tk-luc reporter; % of 3 µM dafachronic acid response; activation, % at 6.8 µM; 370,000 tested, 1% active; AID 652126, 2013;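 active means activation above the mean over all tested compounds plus 3 SD, cut at about 0.9% in these data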
hgDAF-12 ag – H. glycines DAF-12 receptor agonists, primary screen, cell-based, luminescence, HEK293, GAL4 fusion, UAS-luciferase; HEK293 GAL4-hgDAF12 UAS-luciferase reporter, agonist luminescence; normalized to butyrate control; activation, % at 6.8 µM; 370,000 tested, 1.8% active;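 active means activation above a cutoff set at the mean of all screened compounds plus 3 SD, cut at about 10% in these data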
DAX1 conf – DAX1 (NR0B1) inhibitors relieving SF-1 repression, confirmation, cell-based, luminescence, HEK293T, full-length DAX-1, SF-1 activated StAR promoter; shares compounds with DAX1 inh-2; HEK293T StAR-promoter luciferase reporter, SF-1/DAX-1 repression; inhibition, % at 6.8 µM; 2,400 tested, 87% active;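 active means inhibition above the average of every tested compound plus 3 SD, cut at about 3.8% in these data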
Target sequence (P51843 whole entry, looked up): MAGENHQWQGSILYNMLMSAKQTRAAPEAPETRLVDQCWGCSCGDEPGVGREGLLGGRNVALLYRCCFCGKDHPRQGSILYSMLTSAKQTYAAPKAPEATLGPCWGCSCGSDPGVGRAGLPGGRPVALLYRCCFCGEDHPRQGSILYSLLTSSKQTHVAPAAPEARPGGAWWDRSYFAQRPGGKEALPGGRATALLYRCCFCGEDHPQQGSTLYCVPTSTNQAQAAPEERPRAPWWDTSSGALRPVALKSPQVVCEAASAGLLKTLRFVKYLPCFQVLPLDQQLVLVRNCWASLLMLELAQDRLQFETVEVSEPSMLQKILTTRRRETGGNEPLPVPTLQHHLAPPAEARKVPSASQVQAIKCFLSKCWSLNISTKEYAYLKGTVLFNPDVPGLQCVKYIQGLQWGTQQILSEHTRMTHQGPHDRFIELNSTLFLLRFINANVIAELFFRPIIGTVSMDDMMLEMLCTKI
SF1 mutant ctr – StAR reporter signal changes without DAX1, counter-screen for DAX1 inhibitor project, cell-based, luminescence, AF-2 mutant SF-1, transactivation | AID 652136, 2013 | inhibition, % at 6.8 µM | HEK293 StAR-luciferase, SF-1 AF2 mutant | shares compounds with DAX1 inh-2 | 2,400 tested, 78% active;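 active means inhibition above the mean of all tested compounds plus 3 SD, cut at about 3% in these data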
Of the large screens only hits and unclear results are named; the others gave an inactive call (follow-up assays come after a bar, where shown). Hits are enriched below; roughly 4.1% of the tested compounds scored in any of these assays.

CC(=O)N1CCN(c2ccc(NC(=O)c3ccc4ccccc4c3)cc2)CC1	none
O=C(Nc1c(C(=O)N2CCC(N3CCCCC3)CC2)oc2ccccc12)c1ccc(F)cc1	DAX1 inh-2 8.1 | DAX1 conf 7.6 | SF1 mutant ctr inactive
CC(C)[C@H](NC(=O)c1ccccc1Cl)C(=O)OCc1cc(=O)n2cc(Br)ccc2n1	none
COCC(=O)N1CCN(C(=O)C(=O)c2cccc(C(F)(F)F)c2)CC1	none (no result: DAX1 inh-1)
O=C(OCc1ccc(CSc2nnc(-c3cccc4ccccc34)o2)cc1)c1ccc(F)cc1	none (no result: DAX1 inh-1, DAX1 inh-2)
Fc1cccc(Cl)c1CN1CCN(c2ncc(Cc3ccccc3)cn2)CC1	none (no result: DAX1 inh-1)
CCc1nccn1CC(=O)c1ccc(O)c(O)c1	none (no result: DAX1 inh-1, DAX1 inh-2)
COC(=O)c1ccccc1NC(=O)N1CCc2ccc(NC(=O)c3ccccn3)cc2C1	DAX1 inh-2 5.1 | DAX1 conf inactive | SF1 mutant ctr inactive
Cc1ccc(S(=O)(=O)N(Cc2ccccc2F)C(=O)N2CCN(C)CC2)cc1	DAX1 inh-2 5.0 | DAX1 conf inactive | SF1 mutant ctr inactive
CCOc1cc(C(=O)NN=C2CCCC2)cc(OCC)c1OCC	DAX1 inh-2 6.9 | DAX1 conf inactive | SF1 mutant ctr inactive
Cc1nc2c(-c3ccccc3)c(C)nn2c(N)c1-c1ccccc1	none
CC(C)c1ccc2nc(N)sc2c1	DAX1 inh-2 5.9, hcDAF12 agonist 5.8, hgDAF-12 ag 11 | DAX1 conf 11 | SF1 mutant ctr 6.6
COc1ccccc1NS(=O)(=O)c1cccs1	none
O=C(Nc1ccc(Cl)cc1)N1CCC(c2ccccc2)C1 (stereo unspecified)	DAX1 inh-1 6.8, DAX1 inh-2 5.6, hgDAF-12 ag 12.0 | DAX1 conf 12.1 | SF1 mutant ctr 6.6
CC1(C)C=C2C(N(Cc3ccc4c(c3)OCO4)C(=N)N2C(=O)OCc2ccccc2)n2c(=O)n(-c3ccccc3)c(=O)n21 (stereo unspecified)	none (no result: DAX1 inh-1, DAX1 inh-2)
O=C(Nc1ccc(Cl)cc1)c1ccc2ncsc2c1	none
Cc1ccc(CONC(=O)c2ccc(C)cc2)cc1	DAX1 inh-2 5.9 | DAX1 conf 5.9 | SF1 mutant ctr 3.5
CC(C)Sc1nsc2nc(=O)c(/C=C3\C=Nc4ccccc43)c(N)n12	none
O=C(NOCc1ccccc1)c1ccc(Cl)cc1	DAX1 inh-2 8.6 | DAX1 conf 11 | SF1 mutant ctr 6.2
COc1cc(C(=O)N/N=C(\C)c2ccccn2)cc(OC)c1OC	DAX1 inh-2 8.3 | DAX1 conf inactive | SF1 mutant ctr inactive
O=C1c2ccccc2NC2(CCCC2)N1O	none
COc1ccc(-n2c(=O)c(NC(=O)c3ccccc3)c3n(c2=S)CCCCC3)cc1	DAX1 inh-2 4.9 | DAX1 conf inactive | SF1 mutant ctr inactive
O=C1NC[C@H](Cc2ccccc2)N(CC2CCN(CCCC3CCCC3)CC2)C1=O	DAX1 inh-2 5.5 | DAX1 conf inactive | SF1 mutant ctr inactive
Cc1csc(NC(=O)CSc2nc3sc(C)c(C)c3c(=O)[nH]2)n1	none
CN(CCO)c1ccc2c(c1)Oc1ccccc1CN(Cc1cn(Cc3ccc(C(F)(F)F)cc3)nn1)S2(=O)=O	none (no result: DAX1 inh-1)
CC(=O)c1cccc(-c2ccnc3c2CC(C(=O)NCc2ccccc2)O3)c1 (stereo unspecified)	DAX1 inh-2 4.8 (no result: DAX1 inh-1) | DAX1 conf 12 | SF1 mutant ctr inactive
